According to the supplement of paper PMC11732987, “Enantioselective OTUD7B fragment discovery through chemoproteomics screening and high-throughput optimisation” (Communications Chemistry, 2025):

Assays:
Assay in all cases: log2 ratio of Biotin-Ahx-Ub-VS probe labelling (fragment/DMSO); higher = less target engagement (more negative = stronger competition), active = hit call of the paper (q ≤ 0.05, log2 ratio ≤ -1)
Settings in all cases: compound concentration: 200 uM; treatment time: 3 h
USP34 = USP34 (UniProt Q70CQ2)
Summary of the method: (§1)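 Fragment (200 µM) or vehicle was incubated for 3 h with triplicate HEK293T lysate samples of 495 µg, which were then treated with Biotin-Ahx-Ub-VS at 0.5 µM final for 1 h. Labelled DUBs were enriched on NeutrAvidin, digested with LysC and trypsin, and analysed by diaPASEF LC-MS/MS. Values are average log2 fragment/vehicle ratios from an unpaired t-test on global-median-normalised Spectronaut label-free quantities, using proteins with ≥2 unique peptides.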

USP36 = biological target: T1, USP36 (UniProt Q9P275)
T1 sequence (whole entry): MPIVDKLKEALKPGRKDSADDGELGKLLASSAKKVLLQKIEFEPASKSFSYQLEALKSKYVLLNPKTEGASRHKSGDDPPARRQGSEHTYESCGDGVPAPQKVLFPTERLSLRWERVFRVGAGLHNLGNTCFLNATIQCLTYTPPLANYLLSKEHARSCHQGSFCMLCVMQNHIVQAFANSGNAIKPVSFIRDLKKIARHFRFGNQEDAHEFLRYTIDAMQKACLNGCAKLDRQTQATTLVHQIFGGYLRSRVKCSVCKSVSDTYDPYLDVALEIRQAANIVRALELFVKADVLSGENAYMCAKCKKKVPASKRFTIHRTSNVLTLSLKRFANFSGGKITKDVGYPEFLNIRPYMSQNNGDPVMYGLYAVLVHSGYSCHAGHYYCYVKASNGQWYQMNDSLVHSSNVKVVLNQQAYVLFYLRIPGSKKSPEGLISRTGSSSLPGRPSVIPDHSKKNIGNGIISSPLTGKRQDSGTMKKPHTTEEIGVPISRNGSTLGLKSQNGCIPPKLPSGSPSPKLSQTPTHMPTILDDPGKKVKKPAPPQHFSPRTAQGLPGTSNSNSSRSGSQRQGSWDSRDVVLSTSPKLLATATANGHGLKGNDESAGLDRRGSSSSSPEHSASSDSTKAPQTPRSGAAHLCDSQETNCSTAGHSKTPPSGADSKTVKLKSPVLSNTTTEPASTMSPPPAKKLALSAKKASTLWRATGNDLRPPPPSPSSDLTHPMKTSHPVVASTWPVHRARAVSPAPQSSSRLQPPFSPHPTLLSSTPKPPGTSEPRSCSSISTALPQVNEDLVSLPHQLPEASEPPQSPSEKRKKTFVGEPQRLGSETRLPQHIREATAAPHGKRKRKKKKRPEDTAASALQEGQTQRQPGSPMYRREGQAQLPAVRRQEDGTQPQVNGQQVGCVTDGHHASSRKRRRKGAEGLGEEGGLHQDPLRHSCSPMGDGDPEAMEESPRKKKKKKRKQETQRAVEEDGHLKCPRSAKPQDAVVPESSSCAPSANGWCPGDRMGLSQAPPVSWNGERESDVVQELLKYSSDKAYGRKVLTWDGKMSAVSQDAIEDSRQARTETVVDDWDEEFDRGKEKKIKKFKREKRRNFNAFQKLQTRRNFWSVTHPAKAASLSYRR
Summary of the method: as §1

USP38 = biological target: T2, USP38 (UniProt Q8NB14)
T2 sequence (whole entry): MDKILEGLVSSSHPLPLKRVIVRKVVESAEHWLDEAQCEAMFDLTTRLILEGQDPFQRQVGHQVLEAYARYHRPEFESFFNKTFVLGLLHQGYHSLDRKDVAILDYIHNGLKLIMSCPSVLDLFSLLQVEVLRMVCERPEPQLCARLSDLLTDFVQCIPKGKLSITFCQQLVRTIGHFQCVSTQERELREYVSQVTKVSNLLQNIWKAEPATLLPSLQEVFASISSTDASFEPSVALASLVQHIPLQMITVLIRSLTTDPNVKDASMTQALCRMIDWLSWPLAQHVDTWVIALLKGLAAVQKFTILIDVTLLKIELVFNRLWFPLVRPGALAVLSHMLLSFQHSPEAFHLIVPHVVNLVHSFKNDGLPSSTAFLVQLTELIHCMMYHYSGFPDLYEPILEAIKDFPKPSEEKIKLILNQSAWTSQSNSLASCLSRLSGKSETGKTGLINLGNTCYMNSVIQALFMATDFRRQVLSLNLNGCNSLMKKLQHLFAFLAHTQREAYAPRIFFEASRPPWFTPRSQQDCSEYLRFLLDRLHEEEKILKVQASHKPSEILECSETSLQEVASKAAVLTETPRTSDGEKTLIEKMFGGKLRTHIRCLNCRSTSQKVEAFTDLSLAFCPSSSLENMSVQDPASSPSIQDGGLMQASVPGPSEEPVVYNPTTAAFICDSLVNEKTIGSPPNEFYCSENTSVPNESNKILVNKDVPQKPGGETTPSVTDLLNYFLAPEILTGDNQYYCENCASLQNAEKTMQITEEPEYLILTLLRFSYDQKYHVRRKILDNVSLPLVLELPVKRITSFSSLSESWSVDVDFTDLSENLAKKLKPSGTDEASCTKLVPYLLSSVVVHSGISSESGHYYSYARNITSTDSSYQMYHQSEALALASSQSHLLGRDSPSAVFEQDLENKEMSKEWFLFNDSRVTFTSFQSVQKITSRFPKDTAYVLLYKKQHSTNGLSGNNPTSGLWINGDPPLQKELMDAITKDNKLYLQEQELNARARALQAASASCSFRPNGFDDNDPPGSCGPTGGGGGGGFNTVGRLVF
Summary of the method: as §1

USP39 = biological target: T3, USP39 (UniProt Q53GS9)
T3 sequence (whole entry): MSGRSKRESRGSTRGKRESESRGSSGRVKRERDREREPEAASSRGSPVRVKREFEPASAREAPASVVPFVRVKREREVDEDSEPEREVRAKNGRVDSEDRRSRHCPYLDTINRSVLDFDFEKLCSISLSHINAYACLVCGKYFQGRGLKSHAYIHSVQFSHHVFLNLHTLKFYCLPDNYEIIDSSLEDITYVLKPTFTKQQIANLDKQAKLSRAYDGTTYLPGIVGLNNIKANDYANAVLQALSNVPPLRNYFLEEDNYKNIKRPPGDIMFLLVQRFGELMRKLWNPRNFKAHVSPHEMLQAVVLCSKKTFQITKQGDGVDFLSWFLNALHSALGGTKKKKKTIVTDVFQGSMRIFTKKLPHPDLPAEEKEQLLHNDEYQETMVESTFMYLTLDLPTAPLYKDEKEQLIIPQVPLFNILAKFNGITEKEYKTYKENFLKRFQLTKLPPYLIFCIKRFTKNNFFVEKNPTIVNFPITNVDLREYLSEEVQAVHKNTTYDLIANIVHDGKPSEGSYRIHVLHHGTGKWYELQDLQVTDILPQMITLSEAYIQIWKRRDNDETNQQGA
Summary of the method: as §1

USP4 = biological target: T4, USP4 (UniProt Q13107)
T4 sequence (whole entry): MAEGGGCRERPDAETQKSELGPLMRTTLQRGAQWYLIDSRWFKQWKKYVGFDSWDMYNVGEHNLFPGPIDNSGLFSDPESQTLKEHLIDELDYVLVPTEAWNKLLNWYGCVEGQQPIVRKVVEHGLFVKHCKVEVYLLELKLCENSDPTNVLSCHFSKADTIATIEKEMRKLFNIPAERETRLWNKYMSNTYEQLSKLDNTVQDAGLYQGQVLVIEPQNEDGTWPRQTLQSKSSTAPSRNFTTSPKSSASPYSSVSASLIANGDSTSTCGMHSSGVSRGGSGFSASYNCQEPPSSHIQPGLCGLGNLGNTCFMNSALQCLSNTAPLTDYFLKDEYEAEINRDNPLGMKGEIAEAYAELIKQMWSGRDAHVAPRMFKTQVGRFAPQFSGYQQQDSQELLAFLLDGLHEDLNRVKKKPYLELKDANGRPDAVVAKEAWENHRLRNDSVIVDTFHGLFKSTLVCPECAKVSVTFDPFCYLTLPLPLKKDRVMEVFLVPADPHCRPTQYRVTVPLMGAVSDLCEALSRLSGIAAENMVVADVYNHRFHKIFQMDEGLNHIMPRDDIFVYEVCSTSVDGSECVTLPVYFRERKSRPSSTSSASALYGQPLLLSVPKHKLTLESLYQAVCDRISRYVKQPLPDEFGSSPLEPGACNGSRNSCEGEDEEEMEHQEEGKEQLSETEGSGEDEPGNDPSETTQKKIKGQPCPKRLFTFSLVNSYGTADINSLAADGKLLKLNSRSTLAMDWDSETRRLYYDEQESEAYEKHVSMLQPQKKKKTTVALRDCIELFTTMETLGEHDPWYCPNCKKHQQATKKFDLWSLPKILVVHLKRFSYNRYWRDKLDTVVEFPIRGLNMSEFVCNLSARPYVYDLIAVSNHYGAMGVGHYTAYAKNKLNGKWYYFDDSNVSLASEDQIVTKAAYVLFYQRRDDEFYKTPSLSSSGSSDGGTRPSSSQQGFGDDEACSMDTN
Summary of the method: as §1

Measured: log2 ratio of Biotin-Ahx-Ub-VS probe labelling

Sequence of USP34 (Q70CQ2 whole entry, the tested form may be a part): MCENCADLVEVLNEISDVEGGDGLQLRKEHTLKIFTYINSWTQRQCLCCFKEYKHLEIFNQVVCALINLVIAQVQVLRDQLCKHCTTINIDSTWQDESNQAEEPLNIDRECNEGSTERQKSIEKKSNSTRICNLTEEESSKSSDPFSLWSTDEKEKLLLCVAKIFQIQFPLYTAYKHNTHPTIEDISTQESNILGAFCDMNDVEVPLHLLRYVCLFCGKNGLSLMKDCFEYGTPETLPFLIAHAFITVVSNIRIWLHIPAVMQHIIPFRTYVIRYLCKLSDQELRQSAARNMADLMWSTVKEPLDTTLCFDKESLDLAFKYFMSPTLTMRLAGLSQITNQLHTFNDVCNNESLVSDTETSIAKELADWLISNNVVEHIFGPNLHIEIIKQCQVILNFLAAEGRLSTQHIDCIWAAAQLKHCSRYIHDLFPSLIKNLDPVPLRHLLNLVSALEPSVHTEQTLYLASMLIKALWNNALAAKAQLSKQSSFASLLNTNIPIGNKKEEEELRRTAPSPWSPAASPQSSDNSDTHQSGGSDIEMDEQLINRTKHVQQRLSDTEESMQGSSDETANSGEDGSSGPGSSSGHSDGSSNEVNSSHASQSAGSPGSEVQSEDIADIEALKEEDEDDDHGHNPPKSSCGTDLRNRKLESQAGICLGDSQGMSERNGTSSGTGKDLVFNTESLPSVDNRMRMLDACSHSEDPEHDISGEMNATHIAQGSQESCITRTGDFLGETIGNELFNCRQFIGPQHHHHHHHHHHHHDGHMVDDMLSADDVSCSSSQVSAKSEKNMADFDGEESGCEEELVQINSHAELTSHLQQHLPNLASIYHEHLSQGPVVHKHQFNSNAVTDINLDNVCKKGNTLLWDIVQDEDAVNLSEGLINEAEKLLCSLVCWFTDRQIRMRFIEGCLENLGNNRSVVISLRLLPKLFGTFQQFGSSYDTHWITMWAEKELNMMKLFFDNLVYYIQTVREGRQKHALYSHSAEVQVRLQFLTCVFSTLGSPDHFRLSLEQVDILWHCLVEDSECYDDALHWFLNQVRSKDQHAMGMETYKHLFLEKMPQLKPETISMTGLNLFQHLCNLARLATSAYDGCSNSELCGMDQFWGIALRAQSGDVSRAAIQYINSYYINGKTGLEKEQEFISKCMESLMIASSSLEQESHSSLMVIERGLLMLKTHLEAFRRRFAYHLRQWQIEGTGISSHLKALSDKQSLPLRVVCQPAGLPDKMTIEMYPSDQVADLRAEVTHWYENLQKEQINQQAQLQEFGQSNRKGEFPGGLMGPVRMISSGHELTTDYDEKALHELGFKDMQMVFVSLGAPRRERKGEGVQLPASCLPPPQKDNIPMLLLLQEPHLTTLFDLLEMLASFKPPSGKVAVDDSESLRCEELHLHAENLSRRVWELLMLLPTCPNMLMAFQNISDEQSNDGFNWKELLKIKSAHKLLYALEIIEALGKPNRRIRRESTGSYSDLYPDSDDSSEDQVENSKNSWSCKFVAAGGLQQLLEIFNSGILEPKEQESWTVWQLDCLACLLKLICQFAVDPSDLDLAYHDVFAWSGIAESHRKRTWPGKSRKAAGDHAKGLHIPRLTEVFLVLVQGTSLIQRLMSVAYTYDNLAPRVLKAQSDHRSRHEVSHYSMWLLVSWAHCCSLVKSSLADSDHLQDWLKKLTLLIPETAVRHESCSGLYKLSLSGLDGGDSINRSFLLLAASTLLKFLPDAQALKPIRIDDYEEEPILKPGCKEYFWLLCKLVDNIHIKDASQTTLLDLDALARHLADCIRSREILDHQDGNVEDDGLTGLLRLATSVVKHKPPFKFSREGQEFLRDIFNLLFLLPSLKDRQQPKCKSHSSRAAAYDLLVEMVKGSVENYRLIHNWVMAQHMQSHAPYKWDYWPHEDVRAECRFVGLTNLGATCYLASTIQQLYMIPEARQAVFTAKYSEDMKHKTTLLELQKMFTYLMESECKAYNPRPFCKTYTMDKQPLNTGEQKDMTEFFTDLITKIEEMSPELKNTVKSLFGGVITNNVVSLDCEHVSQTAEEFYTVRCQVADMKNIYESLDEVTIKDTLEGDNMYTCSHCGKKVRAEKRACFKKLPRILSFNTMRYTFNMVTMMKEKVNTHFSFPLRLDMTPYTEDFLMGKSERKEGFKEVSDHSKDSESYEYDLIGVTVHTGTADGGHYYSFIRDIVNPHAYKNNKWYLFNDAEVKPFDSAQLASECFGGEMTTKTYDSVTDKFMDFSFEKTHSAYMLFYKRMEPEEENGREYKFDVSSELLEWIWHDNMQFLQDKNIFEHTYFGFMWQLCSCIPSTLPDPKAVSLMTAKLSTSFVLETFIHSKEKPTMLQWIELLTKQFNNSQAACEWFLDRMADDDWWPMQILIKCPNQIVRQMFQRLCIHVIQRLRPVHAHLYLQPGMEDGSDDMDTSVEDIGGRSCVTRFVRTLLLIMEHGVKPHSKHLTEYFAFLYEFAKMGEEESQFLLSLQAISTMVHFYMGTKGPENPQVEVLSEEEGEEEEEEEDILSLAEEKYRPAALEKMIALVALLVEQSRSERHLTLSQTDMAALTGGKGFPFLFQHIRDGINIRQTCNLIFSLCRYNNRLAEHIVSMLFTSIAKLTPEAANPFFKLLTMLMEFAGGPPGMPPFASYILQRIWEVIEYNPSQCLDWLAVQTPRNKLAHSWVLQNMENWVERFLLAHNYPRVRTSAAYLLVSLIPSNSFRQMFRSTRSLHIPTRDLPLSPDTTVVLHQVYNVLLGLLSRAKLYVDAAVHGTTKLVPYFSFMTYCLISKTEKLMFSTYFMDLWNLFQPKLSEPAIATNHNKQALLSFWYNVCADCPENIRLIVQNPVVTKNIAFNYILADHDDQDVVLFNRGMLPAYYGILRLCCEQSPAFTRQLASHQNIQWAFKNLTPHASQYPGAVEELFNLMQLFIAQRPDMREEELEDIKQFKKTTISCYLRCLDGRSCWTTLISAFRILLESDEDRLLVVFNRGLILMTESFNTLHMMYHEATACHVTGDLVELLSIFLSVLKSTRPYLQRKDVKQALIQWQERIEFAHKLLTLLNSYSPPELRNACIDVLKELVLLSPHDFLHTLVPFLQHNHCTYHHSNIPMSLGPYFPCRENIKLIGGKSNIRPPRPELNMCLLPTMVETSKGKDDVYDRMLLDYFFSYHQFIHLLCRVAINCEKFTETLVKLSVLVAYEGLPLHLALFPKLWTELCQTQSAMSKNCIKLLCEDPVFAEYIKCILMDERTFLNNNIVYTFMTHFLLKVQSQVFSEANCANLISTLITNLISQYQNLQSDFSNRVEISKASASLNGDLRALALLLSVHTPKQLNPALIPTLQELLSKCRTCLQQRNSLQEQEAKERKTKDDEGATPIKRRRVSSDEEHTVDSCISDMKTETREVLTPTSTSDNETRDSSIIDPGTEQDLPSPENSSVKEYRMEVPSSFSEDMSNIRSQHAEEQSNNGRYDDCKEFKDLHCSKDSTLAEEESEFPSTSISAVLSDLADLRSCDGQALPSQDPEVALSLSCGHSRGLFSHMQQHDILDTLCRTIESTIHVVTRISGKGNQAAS

O=C(CCl)Nc1ccc(F)cc1Cl
inactive: USP34 -0.452 | USP36 0.0206 | USP38 -0.165 | USP39 0.253 | USP4 -0.129
